PubChem BioAssay
Activity calls are given as the source filed them. Unless noted, how the calls were made is not given here.

tested on: not listed separately; assay: HepG2 cytotoxicity, primary screen, cytotoxicity control for P. falciparum antimalarial project, cell-based, ATP luminescence (AID 2303;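 active means inhibition above 50%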;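 further: 0% = DMSO wells and 100% = digitonin-killed cells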); conditions: HepG2 viability, 24-48 h, at 10 µM, stronger effect = higher value

SMILES | inhibition
COc1ccc2nccc(NN=CC=Cc3ccccc3)c2c1 | 11% (inactive)
CN(Cc1ccncc1)C(Cc1ccccc1)C1CCN(Cc2ccc(O)c(Cl)c2)CC1 (stereo not given) | 22% (inactive)
C[C@@H]1CN(c2cnn(C/C=C/c3ccc(NC(=O)c4ccc5nonc5c4)cc3)c(=O)c2Cl)C[C@H](C)N1 | 71% (active)
Cc1oc(-c2ccccc2)nc1CCOc1ccc(C[C@H](Nc2ccccc2C(=O)c2ccccc2)C(=O)NCc2ccccn2)cc1 | -2% (inactive)
N#CC(NC(=O)C=Cc1ccccc1)c1ccccc1 (stereo not given) | 3% (inactive)
COc1ccc(F)cc1-c1ccccc1CNC(=O)CN(C)S(=O)(=O)c1cc(C)cc(Cl)c1C | -3% (inactive)
c1ccc(CCNc2ccnc(Nc3ccc4n[nH]nc4c3)n2)cc1 | 33% (inactive)
Oc1ccc(Cl)cc1Nc1nc(C(F)(F)F)nc2ccccc12 | 16% (inactive)
CCOc1ccc(-c2nonc2NC(=O)c2ccc(OC)cc2)cc1OCC | -1% (inactive)
Cn1cc(Br)c(-c2cccc(Nc3ccnc4cc(-c5nccs5)ccc34)c2)n1 | 37% (inactive)
O=C(/C=C/c1ccc(Cl)cc1)NCCCCCN1CCN(C(=O)Nc2ccc(Cl)c(C(F)(F)F)c2)CC1 | 18% (inactive)
COc1c(C2CCN(CCCCNC(=O)c3ccc(-c4ccc(Cl)cc4)cc3)CC2)ccc2c1C(C)(C)CCC2(C)C | 94% (active)
Cc1noc(C)c1-c1cccc(CNCc2cccc(-c3cccc(-c4nc5ccc(F)cc5[nH]4)c3)c2)c1 | 18% (inactive)
C=CCOC(=O)N1CCC(CNCc2ccc(-c3cccc(-c4nc5ccc(F)cc5[nH]4)c3)cc2)C1 (stereo not given) | 26% (inactive)
Cc1ccc(CNC(=O)[C@H](CC(C)C)Nc2cc(C)nc(NCC3CCCCC3)n2)cc1 | 6% (inactive)
CC(Sc1nc2sccc2c(=O)n1C)C(=O)Nc1ccc2c(c1)OCO2 (stereo not given) | 5% (inactive)
CCN(CC)S(=O)(=O)c1cc(-c2ccc(=O)n(CC(=O)c3ccc(C)cc3)n2)ccc1C | 6% (inactive)
O=c1ccc2ccc(F)c3c2n1CC3CN1CCC(NCc2ccc(-c3cccc(Cl)c3)nc2)CC1 (stereo not given) | 16% (inactive)
CCOc1cccc(C(=O)Nc2cccc(CN3CCCN(Cc4cccc(O)c4)CC3)c2)c1 | 17% (inactive)
COc1ccc(-c2ccc(NC(=O)c3cccc(F)c3)cc2)cc1CN1CCCN(C)CC1 | 32% (inactive)

SMILES | inhibition
Cc1ccc(Cl)cc1NC(=O)c1c(-c2ccccc2Cl)noc1C | 9% (inactive)
CC[C@H](C)CNC(=O)c1cncc(-c2ccc(CN3CCC(N4CCCC4)CC3)cc2)c1 | -8% (inactive)
COc1ccc(NC(=O)/C=C/c2ccccc2Cl)cc1OCCN1CCC(O)(c2ccc(Cl)c(C(F)(F)F)c2)CC1 | 37% (inactive)
O=[N+]([O-])c1ccc(Nc2nc(NN=Cc3cccc(O)c3)nc(N3CCCC3)n2)cc1 | -6% (inactive)
CC(C)NCc1ccc(-c2ccc(NC(=O)c3ccc(Cl)cc3)cc2)cc1 | 60% (active)
Cc1c(C(=O)N(C)C)sc2c1c(=O)n(Cc1ccccc1)c(=O)n2CC(=O)Nc1ccccc1F | 13% (inactive)
COc1ccc(CNC2Cc3ccccc3C2)cc1-c1ccc(S(=O)(=O)NCCc2ccccn2)s1 | 11% (inactive)
COc1cc(NC(=O)Nc2cccc3ccccc23)c(OC)cc1Cl | -12% (inactive)
CCOC(=O)c1sc(C(C)Nc2ccccc2)nc1-c1ccccc1 (stereo not given) | -8% (inactive)
COc1ccc(-c2cccc(CNC3CCN(C)CC3)c2)cc1S(=O)(=O)NCc1ccccc1 | 18% (inactive)
Cc1cc(C)cc(N2C(N)=NC(N)=NC2(C)C)c1 | 58% (active)
Nc1ncc(-c2ccc(Cl)c(Cl)c2)c(N)n1 | 65% (active)
COc1ccccc1C1CCN(C2CCC(NC(=O)/C=C/c3ccc(C(F)(F)F)cc3)CC2)CC1 (stereo not given) | 57% (active)
CCOc1cc(Cc2cnc(N)nc2N)cc(OC)c1OC | -3% (inactive)
COc1ccc(C=Cc2cc(N)c3ccccc3n2)cc1Br | 55% (active)
COc1ccc(NS(=O)(=O)c2cc(NC(=O)Cn3ccccc3=O)ccc2N2CCCCC2)cc1 | 20% (inactive)
NC1CCCN(Cc2ccc(-c3ccc(-c4nc5ccccc5[nH]4)s3)cc2)C1 (stereo not given) | 40% (inactive)
Clc1ccc(-c2ncc(-c3ccncc3)[nH]2)cc1Cl | 1% (inactive)
CN(C)CCNCc1ccc(-c2ccc(-c3nc4ccc(F)cc4[nH]3)cc2)cc1 | 8% (inactive)
O=[N+]([O-])c1cccc(CNCC2CCN(Cc3ccc(-c4ccccc4)cc3)CC2)c1 | 28% (inactive)

molecular target: L-lactate dehydrogenase (Plasmodium falciparum (isolate CDC / Honduras)) (UniProt Q27743); assay: PfLDH activity inhibition – cell lysate, 3D7 strain, counter-screen for P. falciparum growth inhibition project (AID 2304);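 further: 0% = vehicle and 100% = reference inhibitor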; conditions: P. falciparum 3D7 crude extract, LDH APAD/NBT absorbance; at 2 µM; stronger effect = higher value
Sequence (Q27743 whole entry, looked up): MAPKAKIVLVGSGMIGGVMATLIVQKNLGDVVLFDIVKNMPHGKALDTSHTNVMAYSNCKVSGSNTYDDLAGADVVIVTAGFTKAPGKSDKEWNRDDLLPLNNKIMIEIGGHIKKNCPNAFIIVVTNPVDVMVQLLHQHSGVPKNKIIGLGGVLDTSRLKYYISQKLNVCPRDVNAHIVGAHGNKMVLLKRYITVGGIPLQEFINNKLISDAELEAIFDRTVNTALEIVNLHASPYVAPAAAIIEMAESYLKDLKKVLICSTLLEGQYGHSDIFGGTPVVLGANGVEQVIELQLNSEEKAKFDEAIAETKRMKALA

SMILES | inhibition
COc1ccc2nccc(NN=CC=Cc3ccccc3)c2c1 | -3% (inactive)
CN(Cc1ccncc1)C(Cc1ccccc1)C1CCN(Cc2ccc(O)c(Cl)c2)CC1 (stereo not given) | -4% (inactive)
C[C@@H]1CN(c2cnn(C/C=C/c3ccc(NC(=O)c4ccc5nonc5c4)cc3)c(=O)c2Cl)C[C@H](C)N1 | -3% (inactive)
Cc1oc(-c2ccccc2)nc1CCOc1ccc(C[C@H](Nc2ccccc2C(=O)c2ccccc2)C(=O)NCc2ccccn2)cc1 | -1% (inactive)
N#CC(NC(=O)C=Cc1ccccc1)c1ccccc1 (stereo not given) | -8% (inactive)
COc1ccc(F)cc1-c1ccccc1CNC(=O)CN(C)S(=O)(=O)c1cc(C)cc(Cl)c1C | -2% (inactive)
c1ccc(CCNc2ccnc(Nc3ccc4n[nH]nc4c3)n2)cc1 | -4% (inactive)
Oc1ccc(Cl)cc1Nc1nc(C(F)(F)F)nc2ccccc12 | 5% (inactive)
CCOc1ccc(-c2nonc2NC(=O)c2ccc(OC)cc2)cc1OCC | -1% (inactive)
Cn1cc(Br)c(-c2cccc(Nc3ccnc4cc(-c5nccs5)ccc34)c2)n1 | -1% (inactive)
O=C(/C=C/c1ccc(Cl)cc1)NCCCCCN1CCN(C(=O)Nc2ccc(Cl)c(C(F)(F)F)c2)CC1 | 8% (inactive)
COc1c(C2CCN(CCCCNC(=O)c3ccc(-c4ccc(Cl)cc4)cc3)CC2)ccc2c1C(C)(C)CCC2(C)C | 1% (inactive)
Cc1noc(C)c1-c1cccc(CNCc2cccc(-c3cccc(-c4nc5ccc(F)cc5[nH]4)c3)c2)c1 | 3% (inactive)
C=CCOC(=O)N1CCC(CNCc2ccc(-c3cccc(-c4nc5ccc(F)cc5[nH]4)c3)cc2)C1 (stereo not given) | -2% (inactive)
Cc1ccc(CNC(=O)[C@H](CC(C)C)Nc2cc(C)nc(NCC3CCCCC3)n2)cc1 | -2% (inactive)
CC(Sc1nc2sccc2c(=O)n1C)C(=O)Nc1ccc2c(c1)OCO2 (stereo not given) | 4% (inactive)
CCN(CC)S(=O)(=O)c1cc(-c2ccc(=O)n(CC(=O)c3ccc(C)cc3)n2)ccc1C | -3% (inactive)
O=c1ccc2ccc(F)c3c2n1CC3CN1CCC(NCc2ccc(-c3cccc(Cl)c3)nc2)CC1 (stereo not given) | 3% (inactive)
CCOc1cccc(C(=O)Nc2cccc(CN3CCCN(Cc4cccc(O)c4)CC3)c2)c1 | -3% (inactive)
COc1ccc(-c2ccc(NC(=O)c3cccc(F)c3)cc2)cc1CN1CCCN(C)CC1 | -1% (inactive)

SMILES | inhibition
Cc1ccc(Cl)cc1NC(=O)c1c(-c2ccccc2Cl)noc1C | -1% (inactive)
CC[C@H](C)CNC(=O)c1cncc(-c2ccc(CN3CCC(N4CCCC4)CC3)cc2)c1 | 3% (inactive)
COc1ccc(NC(=O)/C=C/c2ccccc2Cl)cc1OCCN1CCC(O)(c2ccc(Cl)c(C(F)(F)F)c2)CC1 | -1% (inactive)
O=[N+]([O-])c1ccc(Nc2nc(NN=Cc3cccc(O)c3)nc(N3CCCC3)n2)cc1 | -5% (inactive)
CC(C)NCc1ccc(-c2ccc(NC(=O)c3ccc(Cl)cc3)cc2)cc1 | 3% (inactive)
Cc1c(C(=O)N(C)C)sc2c1c(=O)n(Cc1ccccc1)c(=O)n2CC(=O)Nc1ccccc1F | -1% (inactive)
COc1ccc(CNC2Cc3ccccc3C2)cc1-c1ccc(S(=O)(=O)NCCc2ccccn2)s1 | 0% (inactive)
COc1cc(NC(=O)Nc2cccc3ccccc23)c(OC)cc1Cl | 3% (inactive)
CCOC(=O)c1sc(C(C)Nc2ccccc2)nc1-c1ccccc1 (stereo not given) | 5% (inactive)
COc1ccc(-c2cccc(CNC3CCN(C)CC3)c2)cc1S(=O)(=O)NCc1ccccc1 | -5% (inactive)
Cc1cc(C)cc(N2C(N)=NC(N)=NC2(C)C)c1 | -4% (inactive)
Nc1ncc(-c2ccc(Cl)c(Cl)c2)c(N)n1 | -2% (inactive)
COc1ccccc1C1CCN(C2CCC(NC(=O)/C=C/c3ccc(C(F)(F)F)cc3)CC2)CC1 (stereo not given) | 4% (inactive)
CCOc1cc(Cc2cnc(N)nc2N)cc(OC)c1OC | -1% (inactive)
COc1ccc(C=Cc2cc(N)c3ccccc3n2)cc1Br | 2% (inactive)
COc1ccc(NS(=O)(=O)c2cc(NC(=O)Cn3ccccc3=O)ccc2N2CCCCC2)cc1 | 1% (inactive)
NC1CCCN(Cc2ccc(-c3ccc(-c4nc5ccccc5[nH]4)s3)cc2)C1 (stereo not given) | -2% (inactive)
Clc1ccc(-c2ncc(-c3ccncc3)[nH]2)cc1Cl | -5% (inactive)
CN(C)CCNCc1ccc(-c2ccc(-c3nc4ccc(F)cc4[nH]3)cc2)cc1 | -4% (inactive)
O=[N+]([O-])c1cccc(CNCC2CCN(Cc3ccc(-c4ccccc4)cc3)CC2)c1 | 6% (inactive)
